Tau fibril ThT – blocks human tau fibril formation measured by thioflavin T; 2.1% of 270,000 active; P10636; Potency, µM (series often up to 57.4 µM), inactives show at the top dose activity, negative = inhibition, hits mostly inhibitors; recombinant tau K18 P301L, heparin-induced fibrillization, ThT fluorescence; note: nearly all actives have a fitted effect of over 55% in size
Target sequence (P10636 561-689 P618L limits assumed): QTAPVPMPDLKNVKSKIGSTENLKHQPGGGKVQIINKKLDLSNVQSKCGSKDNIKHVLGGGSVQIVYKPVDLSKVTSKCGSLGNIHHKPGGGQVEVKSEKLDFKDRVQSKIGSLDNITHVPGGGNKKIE
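Heparin-induced (20 uM) aggregation of recombinant human K18 P301L tau, 15 uM unlabeled with 0.24 uM labeled, pH 7 acetate buffer, 6 hr at 37 C with compound. Fibrils quantified by 30 uM ThT fluorescence after 1 hr ambient incubation.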
Tau fluor counter – counter-screen for tau fibril formation inhibitors; Potency, µM (series often up to 57.7 µM), inactives show at the highest dose activity change, negative = decrease; 0.93% of 280,000 active; tau K18 P301L Alexa594 fluorescence, heparin fibrillization; note: nearly all actives have a fitted effect of over 55% in size
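Human tau K18 P301L (15 uM unlabeled, 0.24 uM Alexa 594-labeled) in 100 mM sodium acetate pH 7 with 20 uM heparin, 6 hr at 37 C. ThT 30 uM added, 1 hr ambient; Alexa 594 FP and total fluorescence read at 555/632 nm.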
GoLoco inh red – blocks human Gai1 binding to RGS12 GoLoco peptide, red readout | Gai1:RGS12 GoLoco peptide FP, rhodamine, 10 min | Potency, µM (titrated, usually from 61.6 µM), without a hit: at the highest dose activity, negative = inhibition, actives largely listed as inhibitors | P63096 | 0.44% of 230,000 active; active = well fitted inhibition curve with a large enough effect, not every such curve was filed as active; inactive = no such curve, though single readings can be large or run the other way; note: nearly all actives have a fitted effect of over 30% in size
Target sequence (P63096 whole entry, looked up): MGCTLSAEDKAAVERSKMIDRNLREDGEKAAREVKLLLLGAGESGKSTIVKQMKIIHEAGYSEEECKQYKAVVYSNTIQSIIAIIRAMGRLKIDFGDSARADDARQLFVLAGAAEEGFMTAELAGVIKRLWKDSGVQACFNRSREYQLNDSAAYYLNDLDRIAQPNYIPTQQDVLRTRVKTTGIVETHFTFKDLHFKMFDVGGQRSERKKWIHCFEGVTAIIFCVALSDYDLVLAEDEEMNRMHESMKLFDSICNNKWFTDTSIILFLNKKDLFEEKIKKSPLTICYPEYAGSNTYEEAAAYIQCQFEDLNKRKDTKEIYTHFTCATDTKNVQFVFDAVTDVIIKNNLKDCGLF
TexasRed fluor – Texas Red fluorescence interference in TRb-SRC2 counter-screen; TRb/SRC2 Texas Red total fluorescence interference; Potency, µM (top dose mostly 106 µM), for the others: at the highest dose fluorescence change, negative = quenching; 0.29% of 280,000 active; active = well fitted curve in either direction with a large enough effect; inconclusive = small, poorly fitted or top-dose-only effect
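Human TRβ ligand-binding domain (0.6 uM) and Texas Red SRC2 peptide (20 nM) in Tris buffer with 1 uM T3 and 5% DMSO were incubated with pinned compound for 5 hr at ambient temperature. Total fluorescence was computed as S + 2P (555/632 nm).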
TRb-SRC2 inh – inhibitors of human thyroid hormone receptor beta-SRC2 interaction | P10828 | TRbeta-SRC2 peptide binding, fluorescence polarization; receptor liganded with 1 µM T3 | Potency, µM (highest dose often 106 µM), without a hit: at the top dose activity change, negative = inhibition, actives largely listed as inhibitors | 0.065% of 280,000 active | AID 1469;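 note: plate controls were bound peptide for no effect and peptide without receptor for full effect; nearly all actives have a fitted effect of over 50% in size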
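Decrease in fluorescence polarization of 20 nM Texas Red SRC2 coactivator peptide flagged inhibition of its binding to 0.6 uM TRb LBD; 1 uM T3 included, incubation 5 hr, ex 555/em 632 nm.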
Tau fibril FP – blocks human tau fibril formation measured by polarization; P10636; K18 P301L tau heparin fibrillization, Alexa594 FP, 6 h; Potency, µM (series often up to 57.7 µM), without a hit: at the highest dose activity, negative = inhibition, usual class: inhibitors; 0.39% of 280,000 active; AID 1468; note: nearly all actives have a fitted effect of over 55% in size
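Human tau K18 […] P301L fragment, 15 uM unlabeled plus 0.24 uM Alexa 594-labeled tau (final), with compound and 20 uM heparin in 100 mM sodium acetate pH 7; 6 hr at 37 C, then Alexa 594 FP read.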
* marks the source's active call; other numbers are inactive results; u = inconclusive; x = not tested or not shown; [ ] = remark or other dose. Most compounds without a hit are left out; they make up all but 3.2% or so of the library. Unless noted, calls come from the whole dose curve; as a rule, active = well fitted curve in the direction sought with a large enough effect; inconclusive = small, poorly fitted or top-dose-only effect, or another doubt; inactive = no such curve, though single readings can be large; an effect the other way counts as inactive or inconclusive. Unless noted, % is set by controls: 0 for no effect and ±100 for the full control effect; potency is the fitted concentration of half-maximal effect.

SMILES	Tau fibril ThT	Tau fluor counter	GoLoco inh red	TexasRed fluor	TRb-SRC2 inh	Tau fibril FP
CC1Oc2ccccc2C=C1/C=C1/SC(N2CCOCC2)=NC1=O (configuration not stated)	u	-7%	5%	-2%	0%	1%
O=Nc1c(-c2c(O)[nH]c3cc(Br)ccc23)[nH]c2ccccc12	2.2µM*	8.9µM*[quencher]	138%	-4%	8%	u
C=CCNC(=S)N/N=C/c1ccc(-c2ccc(OC)cc2)o1	u	20µM*[quencher]	3%	-1%	1%	9%
O=S(=O)(NCCc1csc2nc(-c3ccccc3)nn12)c1cc(F)ccc1F	7%	-19%	x	1%	1%	u
Brc1ccc(-c2ccc(/C=N/Nc3nncc(-c4ccccc4)n3)o2)cc1	2µM*	-16%	0%	3%	1%	11%
N#CC1=C(N)NC(SCC(=O)O)=C(C#N)C12CCCC2	u	-13%	32%	0%	-12%	-3%
Cc1cccc(C2=NN(c3ccc(Br)cc3)[C@@H](C(=O)N3CCOC3=O)[C@@H]2c2ccc(Cl)cc2)c1	-3%	u	-140%	0%	-1%	-7%
COc1cc2c3cc1Oc1c(OC)c(OC)cc4c1[C@@H](Cc1ccc(OC(=O)c5ccc([N+](=O)[O-])cc5)c(c1)Oc1ccc(cc1)C[C@@H]3N(C)CC2)N(C)CC4	x	x	x	-4%	1%	x
CCCCOC(=O)c1ccc(NC(=O)c2cc(-c3ccccc3)on2)cc1	-10%	0%	x	4%	1%	-1%
CC(C)[C@H](Nc1ncnc2nc[nH]c12)C(=O)O	x	x	1%[14.2 µM]	x	x	x
COc1cccc(Nc2nc3ccc(OC)cc3s2)c1	13µM*	13µM*[quencher]	-2%	0%	-4%	7%
CC1=NN(c2ccccc2)C(=O)/C1=C\c1cc(C)n(C)c1C	3.5µM*	-13%	-9%	-1%	-9%	u
O=C(c1cc(C(F)(F)F)cc(C(F)(F)F)c1)N1CCC2(CC1)CCN(c1ccncc1)CC2	x	x	9%	x	x	x
COc1cc(CN(C(=O)c2ccc(OC(C)C)cc2)C2CCS(=O)(=O)C2)cc(OC)c1OC (configuration not stated)	u	-30%	x	1259µM*[quencher]	-8%	-5%
CNc1sc(C(=O)c2ccccc2F)c(N)c1-c1nc2ccccc2s1	7.9µM*	11µM*[quencher]	5%	-7%	-2%	3%
N#CC1=C(N)Oc2ccc3ccc(O)cc3c2C1c1ccsc1 (configuration not stated)	-7%	-27%	13µM*	22%	-13%	15%
Oc1ccc2ccccc2c1N=Nc1ccccc1	x	x	x	112µM*[fluorescent]	100µM*	x
NC1=CC(=O)c2cccc3cccc1c23	11µM*	u	32µM*	-2%	0%	u
Nc1c(C(=O)N/N=C/c2ccc(Cl)cc2)cnn1-c1ccccc1	0%	-2%	8%	-2%	0%	-2%
O=C1CCCC2=C1C(c1cccc(O)c1)C1=C(N2)c2ccccc2C1=O (configuration not stated)	u	-20%	6%	1%	-6%	2%
C=C[C@@H](C)[C@](C)(O)c1ccccc1	-1%	-8%	2%	-3%	4%	8%
COC(=O)c1ccc2c(c1)SC1=C(CCCC1=O)N2	13µM*	-6%	-44%	17%	-24%	5%
COc1cc(/C=N/NC(=O)C(Cc2c[nH]c3ccccc23)NC(=O)OCc2ccccc2)cc([N+](=O)[O-])c1O (configuration not stated)	13µM*	u	-6%	0%	9%	u
